Screening results (PubChem BioAssay)
HDAC3 inh = human HDAC3 inhibition | 320,000 tested, 0.15% active | inhibition, % at 8.3 µM | recombinant HDAC3, fluorogenic peptide/trypsin coupled, fluorescence; in the data active means inhibition above about 26%, passing the limit was not always enough
Target sequence (O15379 whole entry, looked up): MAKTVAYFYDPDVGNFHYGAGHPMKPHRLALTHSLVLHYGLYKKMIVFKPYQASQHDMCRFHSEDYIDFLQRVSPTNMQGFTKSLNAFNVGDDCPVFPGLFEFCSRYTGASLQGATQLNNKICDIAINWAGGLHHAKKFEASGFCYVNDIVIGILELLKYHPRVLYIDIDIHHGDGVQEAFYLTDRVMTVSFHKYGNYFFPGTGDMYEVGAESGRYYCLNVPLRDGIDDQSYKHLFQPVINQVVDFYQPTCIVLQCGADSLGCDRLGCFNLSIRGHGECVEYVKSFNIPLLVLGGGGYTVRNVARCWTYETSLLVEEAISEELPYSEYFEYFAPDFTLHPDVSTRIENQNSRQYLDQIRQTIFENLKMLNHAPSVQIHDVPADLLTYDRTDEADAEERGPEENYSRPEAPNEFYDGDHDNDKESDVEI
Neddylation inh = cullin neddylation inhibition; P61081+Q13564; TR-FRET cullin neddylation, biochemical; inhibition, % at 25 µM; 360,000 tested, 0.58% active; AID 651699; in the data active means inhibition above about 36%
GRK2 aptamer HTS = human GRK2 inhibition via aptamer displacement; bead flow cytometry, FAM-aptamer displacement from GRK2; inhibition of aptamer binding, % at 10 µM; 330,000 tested, 0.59% active; AID 488847;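 active means inhibition of aptamer binding above 40%, roughly 3 SD of noise, on plates passing a quality check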;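 further: median bead fluorescence of bound FAM aptamer so fluorescent compounds give negative values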
Cardio protect = myocardial damage modulation in H9c2 cells. protection from H2O2 cell death, % at 20 µM. H9c2 cardiomyocytes, H2O2 injury protection, ATPLite, 2 h. AID 588492. 360,000 tested, 0.63% active;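 active means compounds giving at least 50% protection of heart cells from peroxide-induced death in the single-dose screen, raw or plate-pattern-corrected value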;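 further: 0% = DMSO wells with peroxide and 100% = DMSO wells without peroxide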
* hit, by the source's call; ? = inconclusive; . = not tested or not shown. Sampled rows, rich in hits. Any-hit rate of the full collection: about 1.8%.

SMILES	HDAC3 inh	Neddylation inh	GRK2 aptamer HTS	Cardio protect
CCc1cc2cccc(C)c2nc1SCC(=O)N1CCN(C(=O)c2ccco2)CC1	7.7	-178.4	6.0	58.8*
O=C(NC1CCCCC1)C(c1ccc2ncccc2c1)N(Cc1cccs1)C(=O)c1cccs1 (stereo not drawn)	-6.6	3.2	0.0	51.3*
CC(=O)OCc1nc2sc(C)c(C)c2c(=O)[nH]1	1.6	5.1	0.0	51.3*
COc1ccc2c(CC(=O)Nc3nccs3)coc2c1	1.0	15.2	4.0	-7.5
Oc1ccccc1O	-7.8	-2.9	0.0	66.4*
O=C(Cn1nc(C(=O)O)c2ccccc2c1=O)c1c[nH]c2ccccc12	.	-18.6	9.0	57.1*
C/C(=N\NC(=O)CSCc1ccccc1Cl)c1cc(O)ccc1O	1.5	-3.4	3.0	50.8*
NS(=O)(=O)c1ccc(CCNC(=O)C(=O)c2cn(CC(=O)N3CCCC3)c3ccccc23)cc1	3.5	-27.8	1.0	4.1
CN(Cc1nccs1)C(=O)c1cc(COc2cccc3cnccc23)on1	-11.0	57.2*	0.0	-18.3
Cc1cccc(OCC(=O)NCC(=O)N/N=C/c2cc(Br)cc(Br)c2O)c1	-6.2	28.2	2.0	59.2*
COc1cc(/C=N/NC(=O)c2cc(-c3c(C)nn(-c4ccccc4)c3C)n[nH]2)ccc1O	?	29.1	0.0	51.3*
O=C(Cn1[nH]c(=O)c2ccccc2c1=O)NC1CCN(Cc2ccccc2)CC1	1.5	-5.0	0.0	70.5*
CCN(CC)CCN(Cc1cc2cc3c(cc2[nH]c1=O)OCCO3)C(=S)NCCCOC	-3.9	46.2*	0.0	3.0
CCOCCCNC(=O)c1ccc(OC)c(OC2CCN(C(C)C)CC2)c1	2.7	14.5	3.0	3.7
CC(C)NC(=S)NCc1cccnc1	-3.9	2.3	99.0*	-1.8
CCc1ccc2c(CN(C)Cc3ccccc3OC)cc(=O)oc2c1	0.3	-7.4	4.0	-10.6
O=C(N/N=C/c1ccc(OC(=O)c2ccccc2Cl)cc1)c1cc(O)cc(O)c1	-8.8	-12.6	55.0*	54.2*
COc1ccc2[nH]c(=O)c(CN(Cc3ccco3)C(c3nnnn3Cc3ccccc3)C(C)C)cc2c1 (stereo not drawn)	0.9	30.1	4.0	51.0*
Clc1cccc(N/N=C(\Cc2nc3ccccc3[nH]2)c2ccccc2)c1	.	10.4	0.0	-7.0
CCNc1oc(/C=C/c2ccc(OCC)cc2)nc1C#N	-6.1	47.0*	0.0	-12.4
COCCn1c(=S)[nH]c2cc(C(=O)NC3CCCCC3C)ccc2c1=O (stereo not drawn)	.	-8.2	.	2.0
O=C(O/N=C(/c1ccccc1)c1ccncc1)c1cccc(F)c1	16.8	11.4	2.0	-1.2
OCc1cccnc1	-8.3	.	0.0	.
COC(=O)c1ccccc1S(=O)(=O)N1CCC(C(=O)NCc2ccco2)CC1	1.0	1.5	0.0	11.2
COc1cc(CN2CC(=O)N(c3ccc(C)c(Cl)c3)C2=S)cc(OC)c1OC	3.6	-1.2	0.0	-3.6
SMILES	HDAC3 inh	Neddylation inh	GRK2 aptamer HTS	Cardio protect
COc1cc(C(=O)NCC(c2ccco2)N2CCc3ccccc3C2)cc(OC)c1OC (stereo not drawn)	-10.0	7.8	0.0	-0.1
Cc1ccc(N2CC(C(=O)Nc3nnc(SCC(N)=O)s3)CC2=O)cc1 (stereo not drawn)	10.5	-4.5	0.0	2.1
Cc1nc2ccc(NC(=O)c3ccc(F)c(S(=O)(=O)N4CCOCC4)c3)cc2s1	-1.6	7.3	0.0	-7.4
CCCOc1ccc(NC(=O)CC2C(=O)N(Cc3ccccc3)C(=S)N2Cc2cccs2)cc1 (stereo not drawn)	.	0.9	0.0	-7.8
Cn1cc(C(=O)N/N=C/c2c(O)ccc3ccccc23)ccc1=O	-0.9	28.5	2.0	71.2*
Fc1ccc(-n2cc(-c3ccccc3)c3c(=S)nc[nH]c32)cc1	-3.7	-376.3	5.0	84.9*
COC1=C(N)C(=O)c2nc(-c3nc(C(=O)O)c(C)c(-c4ccc(OC)c(OC)c4O)c3N)ccc2C1=O	.	.	66.0*	.
CC1CN(S(=O)(=O)c2cccc(C(=O)NCCC3=CCCCC3)c2)CC(C)O1 (stereo not drawn)	-7.6	-3.5	2.0	-8.8
CSc1ccccc1NC(=O)c1cc2ncc(Br)cn2n1	-4.9	-0.7	10.0	-7.9
O=C(Nc1nc(-c2ccc(S(=O)(=O)N3CCCC3)cc2)cs1)C1COc2ccccc2O1 (stereo not drawn)	-2.2	-65.5	0.0	66.0*
CCOC(=O)c1c(C)[nH]c(C(=O)COC(=O)CCC2CCCC2)c1C	-5.9	-5.1	0.0	-7.2
COc1cccc(C2CC(=O)N3CN(c4cccc(Cl)c4C)CSC3=C2C#N)c1OC (stereo not drawn)	50.6*	-14.4	5.0	6.8
COc1ccc([C@H]2CC(=O)C=C(c3cc(Cl)ccc3C)C2)cc1	5.4	-3.6	0.0	-18.0
Cn1c(=O)[nH]c(=O)c2c1nc(Br)n2CC(O)COc1ccc(Cl)cc1 (stereo not drawn)	-0.4	-6.2	3.0	92.2*
Cc1ccc(C(=O)NCCCNC(=O)c2ccco2)cc1C	4.4	0.3	0.0	6.2
O[C@H]1C[C@H](c2ccc(Cl)cc2)N(CC2CCCCC2)C[C@@H]1n1cc(C2CC2)nn1	.	0.5	.	-34.4
CCOc1cc(/C=C(\C#N)C(=O)Nc2ccc(S(N)(=O)=O)cc2)ccc1OCCN1CCOCC1	-8.8	-14.1	2.0	55.8*
CCCCNC(=O)C1(C)CCN1C(=O)c1cccc2c1OCCO2 (stereo not drawn)	.	2.1	.	2.7
CN1c2ccccc2-c2nc3ccccc3n2C1c1cccs1 (stereo not drawn)	-265.5	.	1.0	5.5
COc1ccc(OC)c(C2CC(=O)N3CN(c4cccc(Cl)c4C)CSC3=C2C#N)c1 (stereo not drawn)	36.8*	-46.6	2.0	-4.1
C=CC[C@H](CC(=O)N(CCO)Cc1ccccc1)C(=O)NC[C@H](OC(=O)[C@@H](CC=C)CC(=O)OC(C)(C)C)c1ccccc1	31.2*	-24.0	0.0	9.1
O=c1[nH]nc(-c2cccs2)c2ccccc12	4.5	-8.7	2.0	69.5*
